# Experimental data as given in PubChem BioAssay AID1817 (Sanford-Burnham Center for Chemical Genomics, 2009).
# In all, about 290,000 compounds went through this assay and about 50 (0.02%) were called active. The entries come from a sample that favours actives as a whole. Measured potencies and affinities stand elsewhere. Unmarked numbers belong to inactive results.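 The calls were made as follows: active = displacement of at least 50% at 20 µM, with a fluorescence ratio check between 0.3 and a set limit; inactive = the rest.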
# Target: E3 ubiquitin-protein ligase SIAH1 (Homo sapiens) (UniProt Q8IUQ4)
# Test: Siah-1 peptide-binding antagonists, primary screen, biochemical, fluorescence polarization, rhodamine-plectin, uHTS (AID 1817);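 also: plate controls were Siah plus tracer with DMSO for no effect and tracer alone without Siah for full effect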
# Conditions: Siah-1 / rhodamine-plectin peptide fluorescence polarization; at 20 µM; active compounds read high
# E3 ubiquitin-protein ligase SIAH1 (Homo sapiens), sequence (Q8IUQ4 whole entry, looked up): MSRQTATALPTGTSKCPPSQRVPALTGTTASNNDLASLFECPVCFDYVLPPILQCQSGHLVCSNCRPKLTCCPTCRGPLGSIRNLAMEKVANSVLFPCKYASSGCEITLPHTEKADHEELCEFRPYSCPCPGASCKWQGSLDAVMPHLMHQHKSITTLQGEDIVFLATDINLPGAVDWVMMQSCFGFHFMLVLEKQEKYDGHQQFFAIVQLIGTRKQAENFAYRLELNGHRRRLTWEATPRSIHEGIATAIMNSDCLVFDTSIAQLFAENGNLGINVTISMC
row,Structure (SMILES),displacement
1,CCOC(=O)N/N=C\c1ccc(OC(=O)c2ccc3c(c2)OCO3)cc1,1.3%
2,COc1ccccc1C(=O)Nc1ccnn1C1CCN(Cc2ccc3nonc3c2)CC1,7.2%
3,COc1ccc(/C=c2\s/c(=C(/C#N)C(=O)NCc3ccco3)n(-c3ccccc3)c2=O)cc1,21.4%
4,O=c1ccc2cc(S(=O)(=O)N3CCN(c4ccc(Cl)cc4)CC3)ccc2o1,-0.9%
5,COCCNC(=O)/C(C#N)=C/c1ccc(OCc2ccc(F)cc2)cc1,-1.7%
6,COc1ccc(-c2nc3c4ccccc4ccn3c2CN2CCOCC2)cc1OC,13.8%
7,COc1ccc(OCCn2c(N)nc3ccccc32)cc1,3.4%
8,CCO/C=C1\C(=O)N(c2ccccc2)C(=O)c2ccccc21,1.1%
9,O=c1[nH]c(-c2ccc3c(c2)OCO3)nc2c1sc(=S)n2-c1ccccc1,1.9%
10,CC(C)(C)c1nnc(N/N=C/c2ccc(Br)cc2)n(N)c1=O,7.3%
11,C=CCNC(=S)Nc1ccc2nsnc2c1,52.1% (active)
12,O=C(Nc1ccc(Br)cc1)c1ccc(N2C(=O)C3CCCCC3C2=O)cc1 (stereo not given),-1%
13,CC(C)COC(=O)c1ccc2c(c1O)C(=O)c1ccccc1C2=O,4.6%
14,O=C(NC(=S)Nc1ccc(S(=O)(=O)Nc2nccs2)cc1)c1ccccc1,-2.4%
15,CCN(CC)CCOC(=O)c1ccc(N/C=C(/C#N)c2nc(-c3cccc(OC)c3)cs2)cc1,-5.2%
16,COc1ccc(C2=[N+]([O-])C(C)(C)C(c3ccccc3)=N2)cc1,6.6%
17,CC(=O)Nc1ccc(N=Cc2c(O)c3ccccc3oc2=O)cc1,1.2%
18,C/C(=N\NC(=O)c1c(Cl)cnn1C)c1cccc(NC(=O)COc2ccccc2)c1,0.3%
19,Cc1cccc(C(=O)NC(C(=O)Nc2nc(-c3ccccn3)cs2)C(C)C)c1 (stereo not given),-2.5%
20,N#Cc1ccc(NC(=O)CNc2cc(S(=O)(=O)N3CCOCC3)ccc2NCC2CCCO2)cc1 (stereo not given),-0.4%
21,CCCOc1ccc(C(=O)CCC(=O)OCC(=O)Nc2cc(C)on2)cc1,-2.7%
22,CCOC(=O)CN1C(=O)CN(c2ccc(C)cc2)C1=O,5.5%
23,Cc1ccc(N(C)S(=O)(=O)c2cc3c(cc2C)NC(=O)CO3)cc1,-1%

row,Structure (SMILES),displacement
1,CCCCCCOc1ccc(N2C(=O)CC(N3CCN(CCN=CC4=C(O)CC(C)(C)CC4=O)CC3)C2=O)cc1 (stereo not given),1.8%
2,COc1ccc(C(=O)N2CCC(O)(c3ccc(Cl)cc3)CC2)cc1OC,-8.7%
3,CC(C)(C)c1nnc(N/N=C/c2ccc(O)cc2)n(N)c1=O,18.4%
4,O=c1[nH]n(-c2ccccc2)c(=O)c2ccccc12,0%
5,CCOC(=O)c1ccc(-n2c(O)c(/C=N/NC(=O)C3COc4ccccc4O3)c3ccccc3c2=O)cc1 (stereo not given),-6%
6,CCC(NC(=O)CCc1c(C)c2cc3c(C)c(C)oc3cc2oc1=O)C(=O)N[C@@H](Cc1ccccc1)C(=O)O (stereo not given in full),34.5%
7,O=C(Nc1ccc(Nc2ccncc2)cc1)c1ccc([N+](=O)[O-])cc1,2.7%
8,CCCc1nnc(NC(=O)C2CC(=O)N(CCc3ccc(F)cc3)C2)s1 (stereo not given),24.3%
9,Cc1sc2cc(-c3cccc([N+](=O)[O-])c3)c(-c3cccc([N+](=O)[O-])c3)c[n+]2c1C,5.1%
10,COc1ccc(OC)c(-c2c3cc(O)c(=O)cc-3oc3cc(O)c(O)cc23)c1,58.5%
11,O=C(Nc1ccc(S(=O)(=O)N2CCOCC2)cc1)c1ccc(S(=O)(=O)N2CCOCC2)cc1,-5.8%
12,O=C(NN1C(=O)C2C3C=CC(C3)C2C1=O)c1ccncc1 (stereo not given),3.2%
13,C1CC2CN(c3nc4nonc4nc3N3CCSCC3)CCN2C1 (stereo not given),1.1%
14,O=C(CNC(=O)c1ccccc1F)NC1CCN(Cc2ccccc2)CC1,-3.7%
15,CCOc1ccccc1-c1c2cc(O)c(=O)cc-2oc2cc(O)c(O)cc12,61.3% (active)
16,Cc1[nH]c2ccccc2c1CCNC(=O)c1ccc2c(c1[N+](=O)[O-])C(=O)c1ccccc1C2=O,22.7%
17,Cc1ccc(S(=O)(=O)N2CCN(C(=O)c3cccs3)CC2)cc1C,-2%
18,CC1CCc2onc(C(=O)NCc3ccco3)c2C1 (stereo not given),3.6%
19,O=C(C1CCN(S(=O)(=O)c2ccc(F)cc2)CC1)N1CC=C(c2ccccc2)CC1,3%
20,CCc1nnc(NS(=O)(=O)c2ccc(NC(=S)NC(=O)/C=C/c3ccc(F)cc3)cc2)s1,12.9%
21,Cc1c(C)n(C(=O)CSc2ncn[nH]2)c2ccccc12,-4.9%
22,CN(c1ccccc1)c1ccc(/C=c2\s/c(=C(/C#N)C(=O)C(C)(C)C)n(Cc3ccco3)c2=O)cc1,102% (active)
